Experimental findings from ChEMBL document CHEMBL4513216, “Probing the Open Global Health Chemical Diversity Library for Multistage-Active Starting Points for Next-Generation Antimalarials” (ACS Infect Dis, 2020) are described below.

About 2,700 (4%) of roughly 68,000 compounds showed an effect of 50% or more. Many of the other results were omitted from the sample, so strong results are more common in it than they were.

This test deals with Plasmodium berghei. The test can be described thus: Screen against P. berghei liver stage (PbLuc), transformed with Luciferase, at 2uM. Type of test: functional, HepG2. The conditions noted are these: tested at 2 uM.
As for `O=C(Cn1cc(C(=O)O)ccc1=O)Nc1ccc(Cl)cc1F`, the INHIBITION is given as 33.23%. As for `O=C(Cc1cnc(-c2c(Cl)cccc2Cl)s1)N1CCOCC1`, the figure is 56.75%; as for `COCCNC(=O)[C@H]1C[C@@H]2CCN(CCc3ccccc3)C[C@H]2O1`, -56.44%; as for `O=C(Cc1csc(-c2ccoc2)n1)NCCCN1CCCCC1`, 6.85%. Next, `CSCCCNC(=O)Nc1cccc(-c2nccn2C)c1`: 11.78%. `N#Cc1ccc(N2CCC(OC3CCOCC3)CC2)cc1Cl`: the INHIBITION is listed as 26.51%. As for `CCc1cc(NCC(N)=O)nc(N2CCCCC2)n1`, the figure is 55.18%; as for `Cc1cc(CN(C)C(=O)CN2CCCCCC2=O)no1`, 33.35%. In the case of `COC(=O)c1ccc(Cl)c(NS(=O)(=O)c2cnn(C)c2)c1`, the INHIBITION was 50.48%. As for `CC(=O)N(Cc1ncc(C)o1)C1CCN(Cc2cccnc2)C1` (configuration not stated), the figure is 41.72%. With `CC(=O)N(Cc1ncc(C)o1)C1CCN(Cc2noc(C)n2)C1` (configuration not stated), the INHIBITION turned out to be 71.13%. As for `Cc1noc(C)c1S(=O)(=O)N(CC(N)=O)CC(C)C`, the INHIBITION is on record as 23.08%. As for `Cc1cc(F)ccc1NC(=O)Cn1cc(C(=O)O)ccc1=O`, the figure is 55.39%; as for `CN(CCNC(=O)N1CCN(Cc2ccon2)CC1)c1ccccc1`, -5.97%.

On to `CC(C)(C)CCN1CCN(Cn2nccc2-c2cccnc2)CC1`, for which the INHIBITION came out at -15.83%. As for `O=C(CCc1ccc(O)cc1)N1CCC(Cc2ccc(CO)cc2)C1` (configuration not stated), the figure is 11.28%. As for `CCc1nc(C2CCCN2CCCSC)no1` (configuration not stated), the figure is 55.92%; as for `COC1COC2(CCN(c3ccc(C#N)cc3)CC2)C1` (configuration not stated), -13.61%. As for `COc1ccc2cc(C(=O)N3CCCC(n4ccnc4C)C3)[nH]c2c1` (configuration not stated), the figure is -47.33%; as for `O=C(CCC(=O)N1CCOCC1)NCc1cccnc1-n1cccn1`, -15.37%; as for `O=S(=O)(C1CC1)N1CCC2(CN(c3ncccn3)C2)C1`, -12.25%. Consider `CN1CCOC(CNCc2csc(C3CCCCC3)n2)C1` (configuration not stated), for which the INHIBITION turned out to be 16.84%. For `Cn1cc(C(=O)NC2CCCC2)c(-c2cccnc2)n1`, the INHIBITION is reported as -18.81%. As for `Cc1ccc(Cl)cc1NC(=O)Cn1cc(C(=O)O)ccc1=O`, the figure is 22.4%; as for `CC(C)(C)c1nc(CN2CCC(N3CCCCC3)CC2)no1`, 40.47%. As for `COCCNC(=O)c1cc(C2CC2)nc2onc(C3CCNC3)c12` (configuration not stated), the figure is 5.75%; as for `CCc1nnc(SCc2nonc2C)n1C1CC1`, -11.87%; as for `CCN1CCOC(CNCc2cccc(OCc3ccccn3)c2)C1` (configuration not stated), 3.06%. Take `CC(NC(=O)C1CCN(S(N)(=O)=O)CC1)c1cccc(OC(F)F)c1` (configuration not stated): the INHIBITION is listed as 1.42%. For the molecule `CC(C)Cc1nc(CS(=O)(=O)c2ccccc2)no1`, the INHIBITION is listed as -5.66%. As for `Cc1nn(C)c2ncnc(N3CCCC(OCc4ccccn4)C3)c12` (configuration not stated), the figure is 10.23%; as for `O=C(CN1CC(n2cccn2)C1)NCCc1c[nH]c2ccccc12`, 25.74%. On to `CS(=O)(=O)NC1CC(=O)N(c2ccccc2Cl)C1` (configuration not stated), for which the INHIBITION was 34.28%. For the molecule `O=C(CCc1ccc(F)cc1)NS(=O)(=O)c1ccc2c(c1)OCCO2`, the INHIBITION amounted to -15.92%. Consider `CC(CO)NC(=O)Nc1ccc(CC#N)cc1` (configuration not stated), for which the INHIBITION was 20.32%. For `CSc1nsc(NC(=O)c2cc(C3CC3)nn2C)n1`, the INHIBITION was -11.3%.

In the case of `Cc1nn(CC(=O)NCCc2ccncc2)c(=O)n1Cc1ccccc1`, the INHIBITION stood at 53.98%.

As to `O=C(NCCOc1ccc(Cl)cn1)Nc1nccs1`, the INHIBITION is reported as 50.61%.

On to `CN(C)c1nccc(C2CN(c3ccccc3)CCO2)n1` (configuration not stated), for which the INHIBITION is listed as -39.97%. `O=C(O)[C@@H]1CN(C(=O)CN2Cc3ccccc3C2)C[C@H]1c1ccncc1`: the INHIBITION was found to be 27.42%.

Turning to `CN(C)CC(=O)N1CC[C@H]2OCC[C@@]2(COCC2CC2)C1`, the INHIBITION stood at 11.87%. For the molecule `Nc1ncccc1CN1C[C@@H](C(=O)O)[C@H](c2cccc(F)c2)C1`, the INHIBITION was 1.22%. On to `CN(Cc1ccon1)C(=O)C1CC(=O)N(Cc2ccncc2)C1` (configuration not stated), for which the INHIBITION is listed as 15.96%.

`Cc1cc(C(=O)N2CCN(Cc3ccsc3)CC2)c(C)n1C1CC1`: the INHIBITION was 53.58%. For `COc1cccc(S(=O)(=O)Cc2cc(C)on2)c1`, the INHIBITION came to 57.59%. For the molecule `COc1ccc(C[C@H]2CN(Cc3ccoc3)CC[C@H]2OC)cc1`, the INHIBITION is reported as 10.71%. Next, `NC(=O)CN(CC(=O)NCCc1c(F)cccc1F)C1CCCC1`: 14.21%. As to `CCOCc1cnc2n1CCN(C(=O)C1=CCCC1)C2C` (configuration not stated), the INHIBITION stood at 21.92%. In the case of `O=C(CCN1CCCC1c1cccs1)N1CCc2sccc2C1` (configuration not stated), the INHIBITION is 7.54%.

Consider `CS(=O)(=O)c1ccc(Cl)c(NC(=O)NCCC2=CCCCC2)c1`, for which the INHIBITION is on record as 36.66%. Next, `CC(C)NC(=O)N1CC(=O)c2sc(Nc3ccc(C#N)cc3)nc2C1`: -42.69%. Next, `O=C(c1ccoc1)N(Cc1ccncc1)C1CC1`: -37.38%; `CC(C)n1cc(CN2CCCN(C(=O)C(C)n3cccn3)CC2)cn1` (configuration not stated): -86.2%.

Turning to `O=S1(=O)CCN2C(=N1)Oc1ccc(Cl)cc12`, the INHIBITION was 22.96%. As for `COc1cccc(CC(=O)NC2CCCc3cn[nH]c32)c1` (configuration not stated), the figure is -1.29%; as for `CC(NC(=O)CSCC(N)=O)c1ccccc1Oc1ccccc1` (configuration not stated), 51.7%; as for `CCc1nc(C2CCCN2C(=O)c2ccc(N(C)C)nn2)no1` (configuration not stated), 5.91%. As for `COC1CCN(C(=O)COC(C)=O)CC(=O)N(C)c2ccccc21` (configuration not stated), the figure is -46.46%. `CCCc1nn(C2CCN(C3CC3)C2=O)c(=O)o1` (configuration not stated): the INHIBITION worked out at -8.5%.

Turning to `COCC(=O)N1CCC(C(=O)Nc2ccc(C(C)=O)cc2)CC1`, the INHIBITION worked out at 10.64%. Next, `Cc1ncccc1OC1(C(=O)NCCc2ccccn2)CCNCC1`: 17.94%; `Cc1ncc(CNCC(=O)NC2CCCCC2)n1-c1ccccc1`: 21.97%; `c1ccc(NC[C@@H]2CCC[C@@H]3CN(Cc4nccs4)C[C@@H]32)nc1`: 38.11%.

Regarding `Cc1oc(-c2ccsc2)nc1CN1CCCC(c2ccnn2C)C1` (configuration not stated), the INHIBITION was found to be 13.88%. Consider `O=C(O)c1c(-c2ccoc2)ncc2c1CCN(C1CCOC1)C2` (configuration not stated), for which the INHIBITION worked out at 55.52%. Next, `CC(C)NC(=O)c1nc(Cn2c(C(F)(F)F)nc3ccccc32)no1`: 37.53%. Consider `Cc1ccc(CN2CCCC23CCN(S(=O)(=O)c2ccccc2)C3)o1` (configuration not stated), for which the INHIBITION turned out to be -30.74%.
